Rows were chosen to be rich in hits. Some 3.9% of all compounds tested hit in one or more screens of this group.
TRAIL sens C8 – viability loss with TRAIL in NB7+C8 cells, primary screen, TRAIL sensitizer project, cell-based, ATPlite luminescence. inhibition (viability loss, TRAIL sensitization), % at 10 µM. actives 1% (n = 360,000). AID 624354, 2012;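 active = compounds causing at least 50% loss of cell viability in the single-dose screen, relative to plate controls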
aSyn UTR inh – MLPCN primary screen, SNCA 5' untranslated region. alpha-synuclein 5'UTR reporter, inhibitor activity. inhibition, % (tested at 7.5 µM). actives 0.82% (n = 300,000); in the data active = inhibition above about 60%;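 also: H4 neuroglioblastoma cells stably carrying SNCA 5'UTR luciferase fusion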
HSP90 inh – HSP90 inhibitors, primary screen, cell lysate, luminescence. Rabbit reticulocyte lysate, luciferase refolding luminescence, 3 h. Heat shock protein HSP 90 (rabbit reticulocyte lysate; luciferase refolding). inhibition, % at 5.6 µM. actives 0.91% (n = 290,000);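 active = inhibition above the screen-wide mean plus 3 SD, computed separately per campaign, cut at about 16% in these data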;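 also: inhibitors lower the luminescence because luciferase stays unfolded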
TROY NFkB inh – inhibitors of TROY-driven NF-kB signaling, primary screen, Q293 LMP1-TROYcd cells, NF-kB luciferase, uHTS; AID 1347056, 2019; inhibition, % at 10 µM; Q293 LMP1-TROYcd NF-kB luciferase reporter, 4 h; actives 0.98% (n = 360,000);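 active = compounds whose plate-normalised and pattern-corrected inhibition of the luciferase reporter signal at the single screening dose is 50% or more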
HIF-2a block – HIF-2a reporter inhibitors, primary screen, luminescence, 786-0 RCC cells; 786-0 RCC cells HIF-2a reporter, luciferase luminescence, overnight; inhibition, % at 18.8 µM; actives 0.72% (n = 360,000); AID 624352, 2012;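 active = inhibition of the luminescence signal of 40% or more relative to plate controls, in a single-dose primary screen at 18.75 µM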
TWEAK Fn14 block – inhibitors of TWEAK-Fn14 signaling, primary screen, luciferase reporter cells, uHTS; TWEAK-stimulated Fn14 reporter cells, luciferase luminescence, 8 h; inhibition, % at 10 µM; actives 2% (n = 360,000); AID 1159606, 2016; in the data active = inhibition above about 50%
Large screens that a line does not name were inactive.

CC(C)(C)Nc1ncnc2sc(-c3ccccc3)cc12	TWEAK Fn14 block 71
Cc1nc2ccccc2n1CC(O)COc1ccccc1Cl (configuration not stated)	TWEAK Fn14 block 54
O=C(NCCO)c1ccc2c3n(nc2c1)-c1ccccc1CO3	TRAIL sens C8 70 (no result: HSP90 inh)
O=S(c1cc(Cl)cc(Cl)c1O)c1cc(Cl)cc(Cl)c1O	TROY NFkB inh 54 (no result: aSyn UTR inh, HSP90 inh)
CCc1ccc(C2CC3C(CN2S(=O)(=O)c2ccc(C)cc2)C(=O)CC(c2ccc(CC)cc2)N3S(=O)(=O)c2ccc(C)cc2)cc1 (configuration not stated)	none (no result: aSyn UTR inh, HSP90 inh, TROY NFkB inh, TWEAK Fn14 block)
CCC(CNc1cc(OC)cc2cccnc12)NC1CCCCC1 (configuration not stated)	HSP90 inh 29
COCC(=O)N(Cc1cc2ccccc2[nH]c1=O)c1ccccc1OC	TWEAK Fn14 block 79 (no result: TROY NFkB inh)
O=C(O)c1ccc(/C=N/NC(=O)c2cc3c(ccc4ccccc43)o2)cc1	TROY NFkB inh 63
CN1Cc2cc(C(=O)c3cc(Cl)cc(CSc4ncccn4)c3O)cnc2NC1=O	aSyn UTR inh 79 (no result: TRAIL sens C8, TROY NFkB inh, HIF-2a block, TWEAK Fn14 block)
COc1cccc(C=NN(C)c2c([N+](=O)[O-])cc(C(F)(F)F)cc2[N+](=O)[O-])c1O	none (no result: aSyn UTR inh, HSP90 inh)
CC(c1ccccc1)N1C(=O)c2cccnc2C1=O (configuration not stated)	none
O=C(CCCn1c(=S)[nH]c2ccsc2c1=O)Nc1ccc2c(c1)OCCO2	TROY NFkB inh 82, TWEAK Fn14 block 89
CCN1CCN(C2=C(NS(=O)(=O)c3ccccc3)C(=O)c3ccccc3C2=O)CC1	TRAIL sens C8 61
Cc1cccc(N2CCN(C(C(=O)NCc3ccccc3)c3ccc(F)cc3)CC2)c1C (configuration not stated)	none (no result: aSyn UTR inh, HSP90 inh, TROY NFkB inh, TWEAK Fn14 block)
O=C1/C(=C/c2ccccn2)COc2ccccc21	none
Cc1cc(C(=O)N/N=C/c2cccs2)n[nH]1	none
CCOC(=O)c1csc(NC(=O)c2cc(=O)c3ccccc3o2)n1	none
CCOC(=O)[C@]12CCC=C1N(Cc1ccc(Cl)cc1Cl)C(=O)[C@H](CC(=O)NCc1ccc(C)o1)C2	none (no result: aSyn UTR inh, HSP90 inh)
Cc1ccc(/C=C2\SC(=S)N(CCCC(=O)Nc3cc(C)on3)C2=O)cc1	aSyn UTR inh inconclusive, HIF-2a block 68.9, TWEAK Fn14 block 72.6
CC(Sc1nc(N)cc(=O)[nH]1)C(=O)Nc1ccc(N2CCOCC2)cc1 (configuration not stated)	none (no result: aSyn UTR inh, HSP90 inh)
CC(C)(C)c1ccc2cc(F)cc(F)c2n1	none (no result: aSyn UTR inh, HSP90 inh)
CCOC(=O)C1CCN(C(=O)/C=C/c2ccccc2OC)CC1	TWEAK Fn14 block 59
Cc1ccc(NC(=O)CSc2cn[nH]n2)cc1	none
Cc1ccc(-n2nc3ccc(N)cc3n2)cc1	none
CS/C(N)=N/N=C/c1cc(C)ccc1O	TRAIL sens C8 64
CCc1ccc(Nc2nnc(SCC(=O)NCCN3C(=O)CSC3=O)s2)cc1	TRAIL sens C8 58
Cc1nn(Cc2cccc(F)c2)c(C)c1NC(=O)c1ccc(COc2ccccc2Cl)cc1	aSyn UTR inh 69, TWEAK Fn14 block 70
Cc1cscc1-c1ccc(C(=O)Nc2c(C)cccc2C)o1	none (no result: aSyn UTR inh, HSP90 inh)
Cc1ccc(CN2C(=O)CSCC2(C)C(=O)NC(C)C)cc1 (configuration not stated)	none (no result: aSyn UTR inh, HSP90 inh, TROY NFkB inh, TWEAK Fn14 block)
O=C(Nc1ccon1)c1nc[nH]c1C(=O)N1CCN(c2ccccc2)CC1	none (no result: aSyn UTR inh, HSP90 inh)
CCc1ccc(/C=C/C(=O)C2C(=O)c3ccccc3C2=O)cc1	TRAIL sens C8 91
O=C(NC(=S)N1CCc2ccccc21)c1ccccc1	TRAIL sens C8 51
COc1cc(OC)c2c(-c3cccc(-c4ccc(C#N)cc4)c3)cc(=O)oc2c1	none (no result: aSyn UTR inh, HSP90 inh)
Cc1cc(C)c(C#N)c(SCC(=O)Nc2cc(C)on2)n1	none (no result: aSyn UTR inh, HSP90 inh)
CC(C)[C@@H]1CC2=C(C(=O)OC(C)(C)O2)[C@H](CCc2ccccc2)O1	none (no result: aSyn UTR inh, HSP90 inh)
CN1C/C(=C\c2ccc(N3CCOCC3)cc2)C(=O)/C(=C/c2ccc(N3CCOCC3)cc2)C1	none
O=C(NC(=S)Nc1nc2ccccc2s1)c1ccco1	TRAIL sens C8 77
Clc1ccc(CSc2nncn2-c2ccc3c(c2)OCCO3)cc1	aSyn UTR inh 66
Cc1nonc1C(=O)N/N=C/c1ccc(O)cc1O	TRAIL sens C8 56.3
C[C@H]1COC(=O)[C@@H](Cc2ccc(F)cc2)C/C=C\C[C@@H](CC(=O)N[C@@H](CO)Cc2ccccc2)C(=O)N1	none (no result: aSyn UTR inh, HSP90 inh)
COc1ccc(-c2csc(/C(C#N)=C\c3ccc(O)c([N+](=O)[O-])c3)n2)cc1OC	TWEAK Fn14 block 60
O=Cc1ccc(O)c2ncccc12	TRAIL sens C8 56, aSyn UTR inh 63

Compound activity as filed in PubChem.
